According to PubChem BioAssay AID1159580 (chemical genetic matrix, 2015):
The whole screen tested about 5,500 compounds, of which about 2,000 (36%) were called active. Roughly 18% stayed inconclusive and do not appear here. Rule as the data show it: active = normalized growth mostly below about 0.91 (no sharp cut-off); inconclusive = no clear call, values can overlap the other calls; inactive = mostly above about 0.92. This is one part of the list.

Experiment: chemical genetic growth profiling, strain panel (AID 1159580);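 also: tested at 20 µM; growth read once vehicle control cultures reached saturation at 30 °C; 1 = growth at the plate median or of vehicle wells; lower values mean less growth of the strain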
Settings: growth OD

Measured: normalized growth

CO[C@@]1(NC(=O)Cc2cccs2)C(=O)N2C(C(=O)O)=C(COC(N)=O)CS[C@@H]21
inactive: S. cerevisiae deletion strains, locus YJR066W, strain TOR1, active compounds read low 0.995 | S. cerevisiae deletion strains, locus YKL009W, strain mrt4, active compounds read low 1.01 | S. cerevisiae deletion strains, locus YKL068W, active compounds read low 0.992 | S. cerevisiae deletion strains, locus YKL085W, strain MDH1 (second series), active compounds read low 0.992 | S. cerevisiae deletion strains, locus YKL085W, strain MDH1, active compounds read low 0.992 | S. cerevisiae deletion strains, locus YKL160W, strain elf1, active compounds read low 0.927 | S. cerevisiae deletion strains, locus YKL190W, strain CNB1, active compounds read low 1.01 | S. cerevisiae deletion strains, locus YKR001C, strain vps1, active compounds read low 0.995 | S. cerevisiae deletion strains, locus YKR026C, strain gcn3, active compounds read low 0.977 | S. cerevisiae deletion strains, locus YKR091W, strain srl3, active compounds read low 0.971 | S. cerevisiae deletion strains, locus YLL001W, strain dnm1, active compounds read low 0.966 | S. cerevisiae deletion strains, locus YLL026W, active compounds read low 0.986 | S. cerevisiae deletion strains, locus YLL041C, strain sdh2, active compounds read low 0.971 | S. cerevisiae deletion strains, locus YLR027C, strain aat2, active compounds read low 0.985 | S. cerevisiae deletion strains, locus YLR039C, strain RIC1, active compounds read low 0.998 | S. cerevisiae deletion strains, locus YLR058C, strain SHM2, active compounds read low 1.01 | S. cerevisiae deletion strains, locus YLR102C, strain apc9, active compounds read low 0.989 | S. cerevisiae deletion strains, locus YLR113W, strain HOG1, active compounds read low 1.06 | S. cerevisiae deletion strains, locus YLR221C, strain rsa3, active compounds read low 1 | S. cerevisiae deletion strains, locus YLR258W, strain gsy2, active compounds read low 0.976 | S. cerevisiae deletion strains, locus YLR262C, strain YPT6 (second series), active compounds read low 0.98 | S. cerevisiae deletion strains, locus YLR262C, strain YPT6, active compounds read low 1.01 | S. cerevisiae deletion strains, locus YLR268W, strain sec22, active compounds read low 0.993 | S. cerevisiae deletion strains, locus YLR320W, strain mms22, active compounds read low 0.977 | S. cerevisiae deletion strains, locus YLR330W, strain CHS5, active compounds read low 1 | S. cerevisiae deletion strains, locus YLR342W, strain FKS1 (second series), active compounds read low 0.985 | S. cerevisiae deletion strains, locus YLR342W, strain FKS1, active compounds read low 0.953 | S. cerevisiae deletion strains, locus YLR357W, strain rsc2, active compounds read low 0.915 | S. cerevisiae deletion strains, locus YLR370C, strain arc18, active compounds read low 0.961 | S. cerevisiae deletion strains, locus YLR371W, strain rom2, active compounds read low 0.992 | S. cerevisiae deletion strains, locus YLR384C, strain iki3, active compounds read low 0.968 | S. cerevisiae deletion strains, locus YLR418C, strain cdc73, active compounds read low 0.988 | S. cerevisiae deletion strains, locus YML016C, strain PPZ1, active compounds read low 1 | S. cerevisiae deletion strains, locus YML032C, strain rad52, active compounds read low 0.994 | S. cerevisiae deletion strains, locus YML120C, strain ndi1, active compounds read low 0.986 | S. cerevisiae deletion strains, locus YML124C, strain tub3, active compounds read low 0.993 | S. cerevisiae deletion strains, locus YMR058W, strain fet3, active compounds read low 0.984 | S. cerevisiae deletion strains, locus YMR078C, strain ctf18, active compounds read low 0.993 | S. cerevisiae deletion strains, locus YMR125W, strain sto1, active compounds read low 0.963 | S. cerevisiae deletion strains, locus YMR129W, active compounds read low 0.971 | S. cerevisiae deletion strains, locus YMR205C, strain PFK2, active compounds read low 0.988 | S. cerevisiae deletion strains, locus YMR223W, strain ubp8, active compounds read low 0.998 | S. cerevisiae deletion strains, locus YMR231W, strain pep5, active compounds read low 0.98 | S. cerevisiae deletion strains, locus YMR307W, strain GAS1, active compounds read low 0.975 | S. cerevisiae deletion strains, locus YNL067W, strain RPL9B, active compounds read low 1 | S. cerevisiae deletion strains, locus YNL071W, strain lat1, active compounds read low 0.973 | S. cerevisiae deletion strains, locus YNL153C, strain GIM3, active compounds read low 1.02 | S. cerevisiae deletion strains, locus YNL183C, strain NPR1, active compounds read low 1 | S. cerevisiae deletion strains, locus YNL209W, strain ssb2, active compounds read low 0.972 | S. cerevisiae deletion strains, locus YNL233W, strain BNI4, active compounds read low 1 | S. cerevisiae deletion strains, locus YNL248C, strain rpa49, active compounds read low 0.916 | S. cerevisiae deletion strains, locus YNL250W, strain rad50, active compounds read low 1.01 | S. cerevisiae deletion strains, locus YNL271C, strain bni1, active compounds read low 0.985 | S. cerevisiae deletion strains, locus YNL298W, strain CLA4, active compounds read low 0.975 | S. cerevisiae deletion strains, locus YNL307C, strain MCK1, active compounds read low 1 | S. cerevisiae deletion strains, locus YNL322C, strain KRE1 (second series), active compounds read low 0.972 | S. cerevisiae deletion strains, locus YNL322C, strain KRE1, active compounds read low 1.01 | S. cerevisiae deletion strains, locus YNR049C, strain mso1, active compounds read low 0.953 | S. cerevisiae deletion strains, locus YNR052C, strain pop2, active compounds read low 1 | S. cerevisiae deletion strains, locus YOL006C, strain TOP1, active compounds read low 1.08 | S. cerevisiae deletion strains, locus YOL012C, strain htz1 1.61 | S. cerevisiae deletion strains, locus YOL147C, strain pex11, active compounds read low 0.992 | S. cerevisiae deletion strains, locus YOR001W, strain rrp6, active compounds read low 1 | S. cerevisiae deletion strains, locus YOR061W, strain CKA2, active compounds read low 1.01 | S. cerevisiae deletion strains, locus YOR069W, strain VPS5, active compounds read low 1 | S. cerevisiae deletion strains, locus YOR070C, strain gyp1, active compounds read low 0.979 | S. cerevisiae deletion strains, locus YOR080W, strain dia2, active compounds read low 0.986 | S. cerevisiae deletion strains, locus YOR083W, strain WHI5, active compounds read low 0.894 | S. cerevisiae deletion strains, locus YOR106W, strain vam3, active compounds read low 0.951 | S. cerevisiae deletion strains, locus YOR136W, strain idh2, active compounds read low 1 | S. cerevisiae deletion strains, locus YOR144C, strain elg1, active compounds read low 0.998 | S. cerevisiae deletion strains, locus YOR184W, strain ser1, active compounds read low 1.02 | S. cerevisiae deletion strains, locus YOR231W, strain MKK1, active compounds read low 1.09 | S. cerevisiae deletion strains, locus YOR265W, strain rbl2, active compounds read low 0.999 | S. cerevisiae deletion strains, locus YOR270C, strain vph1, active compounds read low 0.936 | S. cerevisiae deletion strains, locus YOR290C, strain snf2, active compounds read low 0.945 | S. cerevisiae deletion strains, locus YOR316C, strain cot1, active compounds read low 0.995 | S. cerevisiae deletion strains, locus YPL051W, strain arl3, active compounds read low 0.977 | S. cerevisiae deletion strains, locus YPL078C, strain atp4, active compounds read low 0.937 | S. cerevisiae deletion strains, locus YPL106C, strain sse1, active compounds read low 0.96 | S. cerevisiae deletion strains, locus YPL240C, strain hsp82, active compounds read low 0.984 | S. cerevisiae deletion strains, locus YPL256C, strain CLN2, active compounds read low 1.08 | S. cerevisiae deletion strains, locus YPR119W, strain clb2, active compounds read low 0.992 | S. cerevisiae deletion strains, locus YPR141C, strain kar3, active compounds read low 0.994 | S. cerevisiae deletion strains, locus YPR163C, strain tif3, active compounds read low 1 | S. cerevisiae deletion strains, locus YPR167C, strain met16, active compounds read low 0.998 | S. cerevisiae deletion strains, strain wtn01, active compounds read low 0.99 | S. cerevisiae strains, strain wild type, active compounds read low 1.01
